{"source": "PubChem BioAssay (NCI)", "note": "Values joined by “and” are separate entries in the source; they are usually repeats but may differ in a detail not shown here. Equal entries are not always repeated. Compounds without any hit were thinned out: in the full panel of roughly 83,000, 20% have a hit.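 Note: values are percent growth. 100 is the growth of untreated cells, values between 100 and 0 indicate rising inhibition; between -100 and 0 indicates cell death.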 A number with no mark means an inactive call. Active and inactive are the calls of the source. How the source made its calls: active means growth percent below 10; inactive means the rest.", "data": [{"system": "HL-60(TB) leukemia", "experiment": "NCI-60 one-dose screen, 48 h (100 = growth as untreated, 0 = no growth, -100 = all killed)", "conditions": "10 µM unless noted", "values": [{"smiles": "Cc1cc(C)c(N)c(Br)c1", "growth": "97.9% and 69%"}, {"smiles": "COc1ccc(-c2n[nH]nc2-c2cc(OC)c3c(c2OC)OCO3)cc1", "growth": "-23.2% (active)"}, {"smiles": "COc1ccc2c(c1)c(-c1noc(C(=O)c3cn(C)c4ccc(Br)cc34)n1)cn2C", "growth": "84.4%"}, {"smiles": "COC(=O)[C@]12CC[C@@H](C)[C@H](C)[C@@H]1C1=CC[C@@H]3[C@@]4(C)C(c5cnco5)=C[C@@](C)(CO)C4=CC[C@@]3(C)[C@]1(C)CC2", "growth": "21.9%"}, {"smiles": "COc1ccc(C(=O)c2cc(OC)c(OC)c(OC)c2)cc1/C=C/C(=O)c1ccc(OC)c(OC)c1", "growth": "19.1%"}, {"smiles": "O=S1(=O)CC(Br)C(Br)C1", "note": "(centres undefined)", "growth": "34.4% and 81.8%"}, {"smiles": "O=C(Nc1ccc(-n2ccc3c(NC(=O)c4ccccc4)nccc32)cc1)Nc1cccc(C(F)(F)F)c1", "growth": "63.8%"}, {"smiles": "N#C/C(=C/c1cc([N+](=O)[O-])ccc1Cl)C(N)=O", "growth": "91.7%"}, {"smiles": "Nc1ccc(S(=O)(=O)c2ccc(Cl)cc2)cc1", "growth": "100%"}, {"smiles": "O=C(O)CC1Sc2ccccc2NC1=O", "note": "(centres undefined)", "growth": "115%"}, {"smiles": "c1ccc(CO[C@H]2CO[C@H]3[C@@H]2OC[C@H]3OCc2ccccc2)cc1", "growth": "88.4%"}, {"smiles": "O=C(O)COCC(=O)O", "growth": "102%"}, {"smiles": "COCC(N)=O", "growth": "90%"}, {"smiles": "Cc1ccccc1NC(=O)N/C(N)=N/c1nc(C)c(C)s1", "growth": "-2.57% (active)"}, {"smiles": "CN(C)c1ccc(/C=N/NC(=O)COc2cc(=O)n(C)c3ccccc23)cc1", "growth": "98.5%"}, {"smiles": "O=C(Nc1ccc(Cl)cc1F)c1ccccc1O", "growth": "19.9%"}, {"smiles": "COc1ccc2c(c1)C(C)Cc1c(N(C)C)ncnc1N2C", "note": "(centres undefined)", "growth": "-4.85% (active)"}, {"smiles": "C=COC(=O)CCOCC(CC)CCCC", "note": "(centres undefined)", "growth": "91.8%"}, {"smiles": "COc1cccc2c1C(=O)c1c(O)c3c(c(O)c1C2=O)C[C@@](O)(C(=O)CO)C[C@@H]3OC1CC(OC(C)=O)C(OC(C)=O)C(C)O1", "note": "(some centres undefined)", "growth": "-40% (active)"}, {"smiles": "CC/C(=C(/c1ccc(OCCN(C)C)cc1)c1ccc(OC(=O)CCCCCCCCC(=O)c2c(C)[nH]c(/C=C3\\N=C(c4ccc[nH]4)C=C3OC)c2C)cc1)c1ccccc1", "growth": "76.7%"}, {"smiles": "Cc1ccccc1Cn1cnc2ccc(-c3cc(NC(=O)c4ccc(NC5CCN(C)CC5)cc4)n[nH]3)cc21", "growth": "79.4%"}, {"smiles": "CCOc1c(C#N)c2c(N)ncnc2n1C1OC(CO)C(O)C1O", "note": "(centres undefined)", "growth": "2.98% (active)"}, {"smiles": "Brc1ccc2[nH]cc(-c3nonc3-c3c[nH]c4ccccc34)c2c1", "growth": "67.3%"}, {"smiles": "CCC(=O)OCc1ccc(OC)cc1", "growth": "97%"}]}]}
